Experimental findings from PubChem BioAssay (Tox21) are described below.

Results filed as inconclusive are left out. Unmarked numbers belong to inactive results. The source made the active and inactive calls. Calls come from the whole dose curve; as a rule, active = well fitted cell-killing curve with a large enough effect in the repeat runs; inconclusive = weak or mixed curves; inactive = no such curve, though single readings can be large or run the other way.
% is set by controls: 0 for no effect and ±100 for the full control effect; potency is the fitted concentration of half-maximal effect.

The experiment in a line: qHTS assay to identify small molecule antagonists of the androgen receptor (AR) signaling pathway - cell viability counter screen (AID 743033; note: nearly all actives have a fitted effect of over 45% in size). Conditions: AR-bla HEK293 viability, CellTiter-Glo luminescence, 16 h; series mostly up to 58.5 µM; activity change, negative = cytotoxicity: at the top concentration. From the text:
National Center for Advancing Translational Sciences [NCATS]
NIH Chemical Genomics Center [NCGC]
U.S. Environmental Protection Agency [EPA]
National Institutes of Environmental Health Sciences [NIEHS]
National Toxicology Program [NTP]
U.S. Food and Drug Administration [FDA]
Androgen receptor (AR), a nuclear hormone receptor, plays a critical role in AR-dependent prostate cancer and other androgen related diseases. Endocrine disrupting chemicals (EDCs) and their interactions with steroid hormone receptors like AR may cause disruption of normal endocrine function as well as interfere with metabolic homeostasis, reproduction, developmental and behavioral functions. To identify the compounds that inhibit AR signaling, GeneBLAzer AR-UAS-bla-GripTite cell line (Invitrogen, Carlsbad, CA, USA) containing a beta-lactamase reporter gene under control of an Upstream Activator Sequence (UAS) stably integrated into HEK293 cells was used to screen the Tox21 10K compound library. The cytotoxicity of the Tox21 compound library against the AR-bla cell line was tested in parallel by measuring the cell viability using CellTiter-Glo assay in the same wells.
Tox21 Assay Protocol Summary:
AR-bla cells were dispensed at 2,000 cells/5 uL of assay medium per well into black wall/clear-bottom 1536-well plates using a Multidrop Combi (ThermoFisher Scientific, Waltham, MA) dispenser. After the assay plates were incubated at a 37C and 5% CO2 for 4 hr, 23 nL of compounds dissolved in DMSO, positive controls or DMSO only was transferred to the assay plate by a Pintool station (Kalypsys, San Diego, CA), followed by addition of 1 uL of agonist (R1881) in culture medium using a Bioraptr Flying Reagent Dispenser (FRD) workstation (Beckman Coulter, Indianapolis, IN, USA). The plates were incubated at a 37C and 5% CO2 for 16 h. After 1 uL of LiveBLAzerTM B/G FRET substrate was added using a Bioraptr FRD, the plates were incubated at room temperature for 2 h and fluorescence intensity was measured by an Envision plate reader (PerkinElmer, Shelton, CT). For cell viability readout that measures cytotoxicity, 4 ul/well of CellTiter-Glo reagent was added into the assay plates using a Bioraptr FRD. After 30 min incubation at room temperature, the luminescence intensity in the plates was measured using a ViewLux (PerkinElmer) plate reader.
As for `CC1(C)CCC[C@]2(C)[C@H]3CCO[C@]3(C)CC[C@@H]12`, the “activity change, negative = cytotoxicity” value was 6.98%.

With `c1ccc(SSc2ccccc2)cc1`, the “activity change, negative = cytotoxicity” value is 1.87% [at 78.9 µM]. On to `OC1CCC(C2CCCCC2)CC1` (stereo not given), for which the “activity change, negative = cytotoxicity” value is -10.9%.

Regarding `Nc1nc2c(ncn2COCCO)c(=O)[nH]1`, the “activity change, negative = cytotoxicity” value was -26.4% [at 27 µM]. For the molecule `CCc1oc2ccccc2c1C(=O)c1cc(I)c(O)c(I)c1`, the “activity change, negative = cytotoxicity” value is -19.7%. Turning to `CC(CO)Oc1ccccc1` (stereo not given), the “activity change, negative = cytotoxicity” value is 3.37% [at 78.9 µM]. The same measure, in the same setting: the same measure for `OCC(F)(F)F`: 1.72% [at 78.9 µM]. In the case of `CCCCCCCC/C=C\CCCCCCCCN`, the “activity change, negative = cytotoxicity” value was -18.6%. As to `O=C1NC(=O)[C@@H]2CC=CC[C@H]12`, the “activity change, negative = cytotoxicity” value was -16.2%. Still for that read-out and setting: under `CN1CCN2c3ccccc3Cc3ccccc3C2C1` (stereo not given) stands 6.31%. Take `CCc1ccc(Br)cc1`: the “activity change, negative = cytotoxicity” value is -0.13% [at 78.9 µM].

Take `c1ccc(C(O[C@@H]2CCCN(CCc3ccc4c(c3)OCO4)C2)c2ccccc2)cc1`: the “activity change, negative = cytotoxicity” value was -19.1%. As to `CC(=O)c1ccc(C(C)=O)cc1`, the “activity change, negative = cytotoxicity” value is 10.3% [at 78.9 µM]. `COC(C)=O`: the Potency entry was “inactive”. As for `Cc1ccc(C)cc1`, the “activity change, negative = cytotoxicity” value was -27.3%.

With `NC(=O)c1cccc([N+](=O)[O-])c1`, the “activity change, negative = cytotoxicity” value was 5.58%.

For the molecule `OC/C=C/CO`, the “activity change, negative = cytotoxicity” value was 7.72%. Still for that read-out and setting: under `CC(C)CCOC(=O)/C=C/c1ccccc1` stands -0.679% [at 78.9 µM]; under `CC(C)OC(=O)C(O)(CC(=O)O)CC(=O)O`, -0.488%; under `COC(=O)Nc1nc2ccc(C(=O)c3ccccc3)cc2[nH]1`, -27.1% [at 27 µM]. Consider `C#C[C@]1(OC(C)=O)CC[C@H]2[C@@H]3CCC4=C/C(=N/O)CC[C@@H]4[C@H]3CC[C@@]21CC`, for which the “activity change, negative = cytotoxicity” value was -1.5%. Take `CC[N+](CC)(CC)CCOC(=O)C(C1CCCC1)C1CCCC1`: the “activity change, negative = cytotoxicity” value is 4.64%. Still for that read-out and setting: the same measure for `C/C=C/C=C/COC(=O)C(C)C`: 3.25%; for `Nc1nc(N)nc(-c2cc(Cl)ccc2Cl)n1`: 16.4%. For the molecule `Oc1cc(Cl)cc(Cl)c1Cl`, the Potency is 50.2 µM (active). Consider `O=C1CCc2ccc(OCCCCN3CCN(c4cccc(Cl)c4Cl)CC3)cc2N1`, for which the “activity change, negative = cytotoxicity” value is -3.92%. Still for that read-out and setting: under `CCCC[P+](C)(CCCC)CCCC` stands -3.54% [at 78.9 µM]; under `CCC(C)[O-].CCC(C)[O-].CCOC(=O)/C=C(/C)[O-].[Al+3]`, 17.1%; under `CCCCCCC1CCCC(=O)O1` (stereo not given), -2.56%.

Take `S=c1nccc[nH]1`: the “activity change, negative = cytotoxicity” value is -0.353%. For `CNC(=O)c1ccccc1Sc1ccc2c(/C=C/c3ccccn3)n[nH]c2c1`, the “activity change, negative = cytotoxicity” value was -15.2%. For the molecule `CCC(=O)C(=O)CC`, the “activity change, negative = cytotoxicity” value was -9.37% [at 78.9 µM].

Turning to `Nc1cc(Cl)c(O)c(Cl)c1`, the “activity change, negative = cytotoxicity” value is -1.44%.

Consider `CCC(=O)OC(=O)CC`, for which the “activity change, negative = cytotoxicity” value is -0.0252%.

Take `Cc1ccc(C(=O)O)cc1`: the “activity change, negative = cytotoxicity” value was 0.651% [at 78.9 µM]. With `CCCCCCCCCCCCOC(=O)c1ccc(O)cc1`, the “activity change, negative = cytotoxicity” value is 2.96% [at 78.9 µM]. `CNc1ccc([N+](=O)[O-])cc1`: the “activity change, negative = cytotoxicity” value is -8.99%. For `CCOC(=O)NNc1ccc(N(CC)CC(C)O)nn1` (stereo not given), the “activity change, negative = cytotoxicity” value was -19.1%. `O[C@@H]([C@H](O)[C@H](O)CBr)[C@H](O)CBr`: the Potency entry is “inactive”. For `CCCC(=O)OCCc1ccccc1`, the “activity change, negative = cytotoxicity” value was -3.38%.
